This is part of a sample that, as a whole, favours compounds with a hit. Of some 83,000 tested, about 20% had one in any assay.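 Values shown are percent growth following 48 h exposure of cells in 96-well plates to a single concentration of compound; below 10 was considered active.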 Values without a mark were called inactive. Calls of active or inactive are those of the source.

Some test systems named below: SK-MEL-2 melanoma; EKVX NSCLC; SN12C renal; UO-31 renal; TK-10 renal; ACHN renal; A498 renal; CCRF-CEM leukemia; MOLT-4 leukemia; SR leukemia; RPMI-8226 leukemia; OVCAR-8 ovarian; OVCAR-5 ovarian; OVCAR-4 ovarian; SK-OV-3 ovarian; IGROV1 ovarian; OVCAR-3 ovarian; HS 578T breast; NCI/ADR-RES ovarian.
Assay in all cases: NCI-60 one-dose screen, 48 h (100 = growth as untreated, 0 = no growth, -100 = all killed)
What all share (conditions): 10 µM unless noted

Take `Nc1nc2ccccc2c2c1S(=O)(=O)c1ccc(Cl)cc1C2=O`: the growth is 42% with SK-MEL-2 melanoma; 48.2% with EKVX NSCLC; 11.4% in the assay on SN12C renal; -15.2% (active) in the assay on UO-31 renal; 16.6% with TK-10 renal; 17.8% with ACHN renal. Moreover, the growth was 56.9% in the assay with A498 renal; -10.3% (active) with CCRF-CEM leukemia; 3.11% (active) with MOLT-4 leukemia; 3.3% (active) with SR leukemia; -15.1% (active) with RPMI-8226 leukemia; 8.43% (active) in the assay with OVCAR-8 ovarian. Also, the growth is 13.9% in the assay on OVCAR-5 ovarian; 7.52% (active) with OVCAR-4 ovarian; 58.6% in the assay on SK-OV-3 ovarian; 27.6% with IGROV1 ovarian; -12.5% (active) with OVCAR-3 ovarian; 6.88% (active) in the assay with HS 578T breast. For the same compound, the growth in the assay with NCI/ADR-RES ovarian was 24.8%.

Regarding `O=C(CSc1nnc(-c2cnccn2)n1-c1ccccc1)c1ccc(Cl)cc1`, the growth in the assay with SK-MEL-2 melanoma is 96.4%; in the assay with EKVX NSCLC, 103%; in the assay on SN12C renal, 87.5%; in the assay with UO-31 renal, 94.2%; in the assay with TK-10 renal, 99.2%; with ACHN renal it was 99.8%. The growth in the assay with A498 renal is 93.1%; in the assay on CCRF-CEM leukemia it was 92.1%; with MOLT-4 leukemia it was 93.4%; in the assay with SR leukemia, 90.8%; in the assay with RPMI-8226 leukemia, 92%; in the assay with OVCAR-8 ovarian it was 100%. The growth with OVCAR-5 ovarian was 96.9%; with OVCAR-4 ovarian it was 105%; with SK-OV-3 ovarian, 108%; with IGROV1 ovarian, 106%; with OVCAR-3 ovarian, 98.3%; in the assay with HS 578T breast, 104%. Also, in the assay on NCI/ADR-RES ovarian, the growth was 104%.

For the compound `NC(=O)c1cccc(-n2ccc3cc(NC(=O)c4ccc(N5CCOCC5)c(C(F)(F)F)c4)ccc32)n1`, the growth in the assay with SK-MEL-2 melanoma is 71%; with EKVX NSCLC, 47.8%; in the assay on SN12C renal, 73.5%; in the assay with UO-31 renal, 36.5%; with TK-10 renal, 86.9%; in the assay on ACHN renal, 46.6%. Moreover, the growth was 15.7% in the assay on A498 renal; 34.4% in the assay with CCRF-CEM leukemia; 26.5% in the assay with SR leukemia; 12.2% with RPMI-8226 leukemia; 31.9% with OVCAR-8 ovarian; 70.1% in the assay with OVCAR-5 ovarian. Moreover, the growth in the assay with OVCAR-4 ovarian is 47%; in the assay on SK-OV-3 ovarian, 43.3%; with IGROV1 ovarian, 74.8%; in the assay on OVCAR-3 ovarian, 48.7%; with HS 578T breast it was 14%; in the assay on NCI/ADR-RES ovarian it was 66.1%.

As for `NC(N)=NCCCCCNc1noc(Cc2c[nH]c3cc(Br)ccc23)n1`, the growth in the assay on SK-MEL-2 melanoma was 87.7%; in the assay on EKVX NSCLC it was 69.6%; with SN12C renal, 44.7%; in the assay with UO-31 renal, 80.2%; in the assay with TK-10 renal it was 75.4%; in the assay with ACHN renal it was 92.6%. Further, the growth in the assay on A498 renal was 94%; with CCRF-CEM leukemia it was 97.8%; in the assay with MOLT-4 leukemia, 60.2%; with SR leukemia it was 98.3%; in the assay with RPMI-8226 leukemia, 39.6%; with OVCAR-8 ovarian, 64.6%. The growth in the assay with OVCAR-5 ovarian was 85.4%; in the assay on OVCAR-4 ovarian it was 67.5%; in the assay with SK-OV-3 ovarian, 83.7%; with IGROV1 ovarian, 56.3%; with OVCAR-3 ovarian, 33.4%; with HS 578T breast it was 56.9%. In the assay with NCI/ADR-RES ovarian, the growth was 101%.

With `O=[N+]([O-])c1cccc(-c2nc3cc4nc5ccccc5[nH]c4cc3n2)c1`, the growth was 93.4% with SK-MEL-2 melanoma; 99.7% in the assay with EKVX NSCLC; 108% with SN12C renal; 84.4% in the assay with UO-31 renal; 105% with TK-10 renal; 103% in the assay on ACHN renal. Also, the growth with A498 renal is 92.1%; in the assay on CCRF-CEM leukemia it was 111%; in the assay with MOLT-4 leukemia, 92.9%; in the assay on SR leukemia, 93.4%; in the assay with RPMI-8226 leukemia, 101%; with OVCAR-8 ovarian, 98.2%. Moreover, the growth with OVCAR-5 ovarian is 111%; in the assay with OVCAR-4 ovarian, 98.3%; in the assay on SK-OV-3 ovarian, 102%; with IGROV1 ovarian it was 99.1%; in the assay on OVCAR-3 ovarian, 98.7%; with HS 578T breast, 109%. In the assay on NCI/ADR-RES ovarian, the growth was 101%.

In the case of `O=C(COc1ccc(-c2nc3cc(Cl)c(Cl)cc3[nH]2)cc1)N=Nc1c(O)[nH]c2ccc(Cl)cc12`, the growth in the assay on SK-MEL-2 melanoma was 90.2%; with EKVX NSCLC, 96.8%; in the assay with SN12C renal, 74.5%; in the assay with UO-31 renal it was 94.4%; in the assay on TK-10 renal, 91.4%; with ACHN renal it was 71.8%. Moreover, the growth in the assay with A498 renal is 91.3%; with CCRF-CEM leukemia it was 24.2%; in the assay with MOLT-4 leukemia it was 47%; in the assay on SR leukemia, 31.1%; in the assay with RPMI-8226 leukemia it was 56%; with OVCAR-8 ovarian it was 37%. The growth with OVCAR-5 ovarian was 95.6%; in the assay on OVCAR-4 ovarian, 64.2%; in the assay on SK-OV-3 ovarian, 84.5%; in the assay with IGROV1 ovarian, 79.9%; in the assay on OVCAR-3 ovarian it was 75.1%; in the assay with HS 578T breast, 67.5%. The growth in the assay with NCI/ADR-RES ovarian was 95.8%.

Regarding `Oc1c(Br)cc(Br)c2ccc(Cn3cc(-c4ccc(C(F)(F)F)cc4)nn3)nc12`, the growth in the assay with SK-MEL-2 melanoma was 90.9%; in the assay with EKVX NSCLC it was 83.6%; with SN12C renal it was 71%; in the assay on UO-31 renal, 63.5%; with TK-10 renal it was 99.1%; in the assay with ACHN renal it was 26.4%. The growth is 96.8% in the assay on A498 renal; 2.97% (active) in the assay with CCRF-CEM leukemia; 11.3% in the assay on MOLT-4 leukemia; -22.9% (active) in the assay on SR leukemia; -1.77% (active) with RPMI-8226 leukemia; 59.5% in the assay with OVCAR-8 ovarian. The growth with OVCAR-5 ovarian was 89%; in the assay on OVCAR-4 ovarian it was 54%; with SK-OV-3 ovarian, 110%; with IGROV1 ovarian, 79.6%; in the assay with OVCAR-3 ovarian it was -7.84% (active); with HS 578T breast, 101%. Also, the growth with NCI/ADR-RES ovarian was 105%.

For the compound `CC(C)(Sc1cc(C(C)(C)C)c(O)c(C(C)(C)C)c1)Sc1cc(C(C)(C)C)c(OC(=O)CCCC(=O)O)c(C(C)(C)C)c1`, the growth was 76% in the assay on SK-MEL-2 melanoma; 53.5% with EKVX NSCLC; 41.4% in the assay on SN12C renal; 38% with UO-31 renal; 74.2% in the assay with TK-10 renal; 47% in the assay with ACHN renal. The growth is 60.2% with A498 renal; 43.5% with CCRF-CEM leukemia; 36.9% with MOLT-4 leukemia; 28.1% in the assay with SR leukemia; 37.2% in the assay on RPMI-8226 leukemia; 56.7% with OVCAR-8 ovarian. The growth in the assay on OVCAR-5 ovarian was 100%; in the assay on OVCAR-4 ovarian, 67.9%; in the assay with SK-OV-3 ovarian, 91.6%; with IGROV1 ovarian it was 57.4%; in the assay on OVCAR-3 ovarian it was 44.2%; in the assay on HS 578T breast, 80.1%. Further, in the assay on NCI/ADR-RES ovarian, the growth is 78.7%.

For the origin of these results see PubChem BioAssay (NCI).
